Bioassay records (PubChem BioAssay)
SARS 3CLpro inh – SARS-CoV 3CLpro protease inhibition | inhibition, % at 6 µM | actives 0.14% (n = 290,000) | recombinant SARS-CoV 3CLpro, quenched FRET peptide cleavage | P0C6X7; in the data active = inhibition above about 12%
BJeLR viability – kills HRASV12-expressing BJeLR cells; BJeLR (HRASV12) viability, CellTiter-Glo ATP luminescence, 48 h; inhibition, % (no concentration beside the values); actives 0.17% (n = 300,000); AID 1554; in the data active = inhibition above about 50%
SSB-PriA inh – K. pneumoniae PriA-SSBct interaction inhibition. AID 1272365. actives 0.6% (n = 430,000). AlphaScreen SSBct-PriA binding, biotinylated peptide. inhibition, % at 33 µM; in the data active = inhibition mostly above about 37%, no sharp cut-off; inactive = mostly below about 20%;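 also: plate controls were negative control peptide for no effect and reference peptide for full effect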
* hit, by the source's call; ! = not active in a repeat. Rows were chosen to be rich in hits. Some 0.78% of all compounds tested hit in one or more screens of this group.

How did O=C(Oc1c(CN2CCOCC2)cc(Cl)c2cccnc12)c1cccs1 do in these assays?
SARS 3CLpro inh: 9.2; BJeLR viability: 14.9; SSB-PriA inh: 91.0*!

What do the screens show for `O=C(CCCN1C(=O)c2cccc3cccc(c23)C1=O)NCc1cccnc1`?
SARS 3CLpro inh: 0.8; BJeLR viability: -13.7; SSB-PriA inh: -5.6

Results for Cc1ccccc1-c1noc(CC2CCCN(C(=O)Cn3ncccc3=O)C2)n1 (stereo unspecified) ?
SSB-PriA inh: -17.0

How did Cc1cc(C)cc(C(=O)Nc2nc(-c3ccccn3)cs2)c1 do in these assays?
SSB-PriA inh: 92.0*

What do the screens show for `Cc1cccc(C)c1NS(=O)(=O)c1ccc(-c2cnc(C3CC3)o2)cc1`?
SARS 3CLpro inh: 3.4; BJeLR viability: 59.7*; SSB-PriA inh: -5.2

Results for COc1cnc(-c2ccccn2)nc1N(C)C ?
SARS 3CLpro inh: -1.8; BJeLR viability: -7.8; SSB-PriA inh: 98.4*

Results for Cc1noc2c1C(c1ccc(N(C)C)cc1)C1=C(CC(C)(C)CC1=O)N2 (stereo unspecified) ?
SARS 3CLpro inh: -0.9; BJeLR viability: -4.6; SSB-PriA inh: -4.4

What do the screens show for `CCCN1CCCc2cc(CCNS(=O)(=O)c3cc(OC)ccc3OC)ccc21`?
SSB-PriA inh: 43.0*

What do the screens show for `CCOc1ccccc1NC(=O)c1nn(C)c2ccccc12`?
SSB-PriA inh: -5.0

What do the screens show for `Cc1ccc(S(=O)(=O)N2C(=O)CCC2C(=O)Nc2ccc3c(c2)OCCO3)cc1` (stereo unspecified)?
SARS 3CLpro inh: -1.5; BJeLR viability: -8.0; SSB-PriA inh: 96.2*

What do the screens show for `O=C(C[C@@H]1C/C=C/CC[C@H](Cc2ccc(F)cc2)C(=O)OC[C@@H]2CCCN2C1=O)NCCO`?
SSB-PriA inh: -5.1

What do the screens show for `COc1cccc(C(=O)Nc2cc(C)nn2-c2nc3c(cnn3-c3cccc(C)c3C)c(=O)[nH]2)c1OC`?
SSB-PriA inh: 94.0*

What do the screens show for `CC(C)CS(=O)(=O)Nc1ccc2c(c1)CCCN2S(=O)(=O)c1ccc(F)cc1`?
SSB-PriA inh: 8.0

How did COc1ccc(Cl)cc1NC(=O)Nc1ccc2nc(C)n(-c3ccccc3)c(=O)c2c1 do in these assays?
SSB-PriA inh: -5.0

How did O=C(CC1Sc2ccc(C(F)(F)F)cc2NC1=O)Nc1ccc(Cl)cc1[N+](=O)[O-] (stereo unspecified) do in these assays?
SSB-PriA inh: 1.0

Results for CCOc1ccc(-c2noc(Cn3c(=O)n(CC(C)C)c(=O)c4ccccc43)n2)cc1 ?
SSB-PriA inh: -13.0

How did Oc1ccc(CNc2ncccn2)c2cccnc12 do in these assays?
SSB-PriA inh: 76.0*

What do the screens show for `COc1ccc(Cl)cc1NC(=O)CSc1nccn1Cc1ccc2c(c1)OCO2`?
SSB-PriA inh: 45.0*

How did O=C(CSc1nnnn1-c1cccc2ccccc12)NC(C(=O)O)(c1ccccc1)c1ccccc1 do in these assays?
SARS 3CLpro inh: 7.7; BJeLR viability: -5.1; SSB-PriA inh: -16.7

What do the screens show for `Nc1cc(N)cc(-c2nc3ccccc3[nH]2)c1`?
SARS 3CLpro inh: -2.7; SSB-PriA inh: 45.1*

What do the screens show for `COc1ccccc1Nc1ncccc1[N+](=O)[O-]`?
SARS 3CLpro inh: 5.7; BJeLR viability: -1.6; SSB-PriA inh: 60.4*

What do the screens show for `O=C(C(c1ccccc1)n1cccc1)N1CCN(c2ccccc2F)CC1` (stereo unspecified)?
SSB-PriA inh: 11.0

Results for N#Cc1nc(-c2ccc(F)cc2)oc1N1CCCCC1 ?
SARS 3CLpro inh: -1.7; BJeLR viability: -2.3; SSB-PriA inh: 10.2

How did CC(C)(C)C(=O)OCC(N)=NOC(=O)c1ccc(Cl)cc1 do in these assays?
SSB-PriA inh: -16.2

Results for CN(C)c1ccc(CNS(=O)(=O)c2csc(C(N)=O)c2)cc1 ?
SARS 3CLpro inh: 4.6; BJeLR viability: 0.1; SSB-PriA inh: 4.8

How did c1ccc(-n2c(SCc3nc(-c4cccs4)no3)nnc2-c2ccco2)cc1 do in these assays?
SARS 3CLpro inh: 2.8; BJeLR viability: 2.3; SSB-PriA inh: 87.3*

Results for O=C(CSCc1ccccc1)NCCn1ccnc1-c1ccccn1 ?
SSB-PriA inh: 18.9

Results for O=C(NCCN1CCN(c2ccccc2)CC1)c1ccccc1F ?
SARS 3CLpro inh: -3.4; BJeLR viability: -0.6; SSB-PriA inh: 16.5

What do the screens show for `Clc1ccc(OCCn2cnc(Cl)c2Cl)cc1`?
SARS 3CLpro inh: -0.6; BJeLR viability: 2.0; SSB-PriA inh: 43.0*

What do the screens show for `Cc1ccc(C(=O)NCCn2cc(SC(=N)N)c3ccccc32)cc1`?
SSB-PriA inh: 39.0*

What do the screens show for `Cc1ccc(-n2ccnc2N2CCN(C(=O)c3cc(=O)c4ccccc4o3)CC2)cc1`?
SSB-PriA inh: -8.0

Results for CCn1c(SCC(=O)Nc2ccccc2C(=O)OC)nc2c(-c3ccc(C)cc3)csc2c1=O ?
SSB-PriA inh: -5.0

Results for Cc1ccc(Cl)c(OC(=O)c2ccc(N3CCOCC3)c([N+](=O)[O-])c2)c1 ?
SARS 3CLpro inh: 0.9; BJeLR viability: 5.9; SSB-PriA inh: 45.2*

How did CCOc1cc(C(=O)N2CCN(c3ccc(N4CCOCC4)nn3)CC2)cc(OCC)c1OCC do in these assays?
SSB-PriA inh: -33.0

How did O=S(=O)(NCCNc1ccc(Nc2ccccn2)nn1)c1ccccc1Cl do in these assays?
SSB-PriA inh: 89.0*

Results for COCCN1CCC(CNC(=O)C(C)C)CC1 ?
SSB-PriA inh: -1.0

What do the screens show for `COc1ccc(CNC(=O)/C(C#N)=C/N2CCN(c3cccc(C)c3C)CC2)cc1`?
SSB-PriA inh: 7.0

Results for COc1ccc(C)cc1NS(=O)(=O)c1ccc(-c2cnc(C3CC3)o2)cc1 ?
SARS 3CLpro inh: -2.2; BJeLR viability: 58.4*; SSB-PriA inh: -12.5

What do the screens show for `CC(C)CS(=O)(=O)Nc1ccc2c(c1)CCCN2C(=O)c1ccccc1`?
SSB-PriA inh: -15.0

How did Cn1c(COc2ccccc2O)[n+](C)c2ccccc21 do in these assays?
SARS 3CLpro inh: -7.6; BJeLR viability: 7.6; SSB-PriA inh: -4.4

What do the screens show for `Cc1cccn2cc(-c3ccccc3NS(=O)(=O)c3cn(C)cn3)nc12`?
SSB-PriA inh: -5.0

Results for COc1ccc(C(=O)c2ccc(Cl)c([N+](=O)[O-])c2)cc1 ?
SARS 3CLpro inh: -0.6; BJeLR viability: 66.7*; SSB-PriA inh: 13.1

Results for c1ccc(-c2nc(N3CCCC3)c3ccccc3n2)nc1 ?
SSB-PriA inh: 54.2

How did COc1ccc(Nc2nc3ccc(OC)cc3s2)cc1 do in these assays?
SARS 3CLpro inh: 3.1; BJeLR viability: 0.5; SSB-PriA inh: 38.0*!

How did CN1CCN(C(=S)c2cn(CCOc3ccccc3)c3ccccc23)CC1 do in these assays?
SARS 3CLpro inh: -4.2; BJeLR viability: -0.3; SSB-PriA inh: 6.6

What do the screens show for `CCNc1nc(NCC)nc(OCC(=O)O)n1`?
SARS 3CLpro inh: 0.7; BJeLR viability: 3.2; SSB-PriA inh: 0.8

How did COc1ccc(C(CCN2CCCCC2)c2c(OC)cc(OC)c3c(-c4ccccc4)cc(=O)oc23)cc1 (stereo unspecified) do in these assays?
BJeLR viability: 8.7; SSB-PriA inh: 10.7
